Screens (PubChem BioAssay)
Sampled rows, rich in hits. Any-hit rate of the full collection: about 3.6%.
mHTT-CaM PPI inh: disrupts binding of mutant huntingtin to calmodulin; P42858; inhibition, % at 15 µM; AlphaScreen His-mHTT/GST-CaM binding, luminescence; actives 3.6% (n = 190,000); AID 1671202
Pf apPOL block: Pf-apPOL DNA polymerase inhibition | inhibition, % at 10 µM | Recombinant Pf-apPOL, molecular beacon fluorescence, 1.5 h | actives 0.25% (n = 210,000)
Large screens that a line does not name were inactive. Cut-off read from the data, not from the text of the source: active = inhibition above about 50%; inactive = the rest.

COc1ccc(C(CCN2CCCC2)c2c(O)cc(OC)cc2OC)cc1 (configuration not stated)	none
Cc1ccc(S(=O)(=O)c2cc3c(=O)n4ccccc4nc3n(Cc3ccco3)c2=N)cc1	mHTT-CaM PPI inh 52.0
CCCCC(CC)CNS(=O)(=O)c1ccc(OCC)c2ncccc12 (configuration not stated)	none
Cc1scc2nc(C(=O)NCc3cccc(F)c3)nc(N3CCCC3)c12	mHTT-CaM PPI inh 65
O=C(O)c1cc2ncc(Br)cn2n1	Pf apPOL block 68.6
COc1cc([N+](=O)[O-])cc(C=Nc2cccc(Cl)c2Cl)c1O	none
CC(=O)NC(c1ccc(Cl)cc1Cl)c1ccc2cccnc2c1O (configuration not stated)	mHTT-CaM PPI inh 100
Cn1nc(C(=O)NCc2ccccc2)c2c1CCN(C(=O)c1ccccc1Cl)C2	none
O=C(CN1CCc2ccccc2C1C(=O)N1CCCCC1)Nc1ccc(F)cc1Cl (configuration not stated)	mHTT-CaM PPI inh 68
CCOc1ccc2ccccc2c1C(=O)Oc1cc(C)[nH]c(=O)c1[N+](=O)[O-]	none
O=C1OC(c2ccc(I)cc2)=N/C1=C/c1cc2c(cc1Cl)OCO2	none
O=C(c1ccoc1)N1CCC(Cc2nnc(-c3ccccc3)o2)CC1	none
CC(=O)Nc1ccc(C2(C(=O)N3CCN(c4ccccc4)CC3)CCCCC2)cc1	mHTT-CaM PPI inh 91
COc1cc(OC)c(OC)cc1C=C1Oc2c(ccc(O)c2CN2CCCC(C)C2)C1=O (configuration not stated)	mHTT-CaM PPI inh 51
CC(=O)N1CCN(CC(=O)N2N=C(c3ccc(C)c(C)c3)CC2c2ccccc2)CC1 (configuration not stated)	none
CCOc1cccc2cc(-c3csc(NC(=O)c4ccc([N+](=O)[O-])o4)n3)oc12	none
CN1CCN(C(=N)C(C#N)=Cc2[nH]c3ccccc3c2O)CC1	none
COc1ccc(CNc2ccc(F)c(Cl)c2)cc1	none
CCOC(=O)c1oc2c(CN3CCCCC3C)c(O)ccc2c(=O)c1-c1ccc(OC)cc1 (configuration not stated)	none
Cc1nc(C2CCN(C(=O)c3ccc4ncccc4c3)CC2)n[nH]1	none
Cc1[nH]c(=O)[nH]c(=O)c1S(=O)(=O)Nc1ccc(Cl)c(C(F)(F)F)c1	none
COc1ccc(NCC(O)Cn2c(C)c(C)c3ccccc32)c(OC)c1 (configuration not stated)	mHTT-CaM PPI inh 74
COc1ccc(C(C[N+](=O)[O-])c2c(C)[nH]c3ccccc23)cc1OC (configuration not stated)	none
CC(=O)Nc1ccc(Nc2c([N+](=O)[O-])c(=O)n(C)c3ccccc23)cc1	none
Cc1ccc(C)c(NC(=O)CN2CCC3(CC2)N=C(c2ccccc2)C(=O)N3)c1	none
Cc1ccccc1NC(=O)C1CC(Cl)=CCC1C(=O)O (configuration not stated)	Pf apPOL block 64
Cc1cccc(CNC(=O)c2nn(C)c3c2CN(C(=O)C(C)C)CC3)c1	Pf apPOL block 67
COc1cc(O)c(C(CCN2CCOCC2)c2ccc(N(C)C)cc2)c(OC)c1 (configuration not stated)	mHTT-CaM PPI inh 58
COc1ccc2nc(NC3=NC(c4ccccc4)CC(=O)N3)nc(C)c2c1 (configuration not stated)	mHTT-CaM PPI inh 54, Pf apPOL block 60
COc1ccc(C(=O)C=Cc2ccc(OC)c(OC)c2)c(OC)c1	none
O=C(Nc1ccc(Cl)c(Cl)c1)c1ccc(F)c(S(=O)(=O)NCc2ccco2)c1	mHTT-CaM PPI inh 64
C=CCn1c(=O)c2c(ncn2Cc2ccccc2C)n(-c2ccc(F)cc2)c1=O	none
COc1cccc(CNc2ccc(C)c(C)c2)c1	mHTT-CaM PPI inh 52.7
CCN1CC2=C(OC(N)=C(C#N)C2c2cccs2)/C(=C/c2cccs2)C1 (configuration not stated)	mHTT-CaM PPI inh 60 (no result: Pf apPOL block)
Cc1cc(O)cc2c1C(=O)C(=Cc1ccccc1)O2	none
Cc1ccc(NC(=O)Cn2cc3c(n2)CCCC3)c(C)c1	none
CCCNC(=O)c1ccc2c(c1)ncn2-c1ccc(C)c(Cl)c1	mHTT-CaM PPI inh 52
O=C(Nc1ccc(F)cc1)C1CC(=O)N(CCc2c[nH]c3ccc(Cl)cc23)C1 (configuration not stated)	mHTT-CaM PPI inh 55
CC(=O)N1N=C(c2c(-c3ccccc3)c3cc(Br)ccc3[nH]c2=O)CC1c1ccco1 (configuration not stated)	mHTT-CaM PPI inh 95
Cc1cc(C)nc(Nc2nc(CC(=O)Nc3ccc(OC(F)(F)F)cc3)cs2)n1	none
CCOc1ccccc1C(=O)N1CCc2c(c(C(=O)NCc3cccc(C)c3)nn2C)C1	none
COc1ccc(C2CC(=O)C3=C(C2)Nc2ccccc2NC3c2ccc(C)s2)cc1OC (configuration not stated)	none
Cc1cccc(NC(=O)c2sc3nc(-c4ccccc4)cn3c2C)n1	mHTT-CaM PPI inh 50.0
OC(C#CC1(O)CCCCC1)c1ccco1 (configuration not stated)	none (no result: Pf apPOL block)
CCOC(=O)c1cc2cc(OCc3ccccc3)ccc2n1C(=O)c1ccccc1C(=O)O	none (no result: mHTT-CaM PPI inh)
CCN(Cc1ccncc1)C(=O)c1ccc(-c2ccc(F)cc2)s1	none
COc1ccc(OC)c(C2C3=C(Nc4c2c(=O)n(C)c(=O)n4C)c2ccccc2C3=O)c1 (configuration not stated)	none
CCc1ccc(NC(=O)CSc2nc3c(c(=O)n2-c2ccc(Cl)cc2)SCC3)cc1	Pf apPOL block 99
O=S(=O)(c1c(Cl)sc(Cl)c1Br)N1CCSCC1	none (no result: mHTT-CaM PPI inh)
CCCCC[C@@H](C)N1C[C@H](COCc2ccccc2)Oc2cc(N3CCC[C@H]3C(N)=O)ccc2S1(=O)=O	none
Cc1ccc(C)c(N2CCN(C(=O)c3cc(C)n4nccc4n3)CC2)c1	none
COc1cc(C2CC(c3ccccc3O)=NN2)ccc1O (configuration not stated)	mHTT-CaM PPI inh 89
Nc1nc2n(n1)C(c1ccc(Cl)cc1)CC(c1ccccc1)N2 (configuration not stated)	none
O=C1C2C3C=CC(O3)C2C(=O)N1c1cc(C(F)(F)F)ccc1Cl (configuration not stated)	none
CN(CC(=O)N1N=C(c2cccn2C)CC1c1ccccc1)C(=O)C1CCC1 (configuration not stated)	mHTT-CaM PPI inh 55
COc1ccccc1C(=O)Nc1nc2n(n1)C(c1ccccc1)C=C(c1ccccc1)N2 (configuration not stated)	mHTT-CaM PPI inh 68
CN(C)c1ncncc1N1CCC(C(=O)N2CCN(C3CCCCC3)CC2)CC1	none
COc1cccc(/C=C2/N=C(c3ccccc3C)OC2=O)c1OC	none
COc1cccc(CNc2ccccc2)c1	none
CCSc1nc(O)c(CC)c(=O)n1C(C)CC (configuration not stated)	none
CC(=O)Nc1cccc(N2CC(C(=O)Nc3nc4ccc(Cl)cc4s3)CC2=O)c1 (configuration not stated)	mHTT-CaM PPI inh 53
CC(C)CCN(Cc1ccco1)C(=O)c1noc2c1CCCCC2	none
O=[N+]([O-])c1cccc(-c2ccc(CN3CCN(c4ccccc4)CC3)o2)c1	mHTT-CaM PPI inh 56
OC(COC1CCCCC1)Cn1cnc2ccccc21 (configuration not stated)	none
O=C(Nc1nc(-c2ccco2)cs1)c1csc(-c2cnccn2)n1	Pf apPOL block 76
Oc1ccc(N=Nc2ccccc2)c(O)c1	none (no result: mHTT-CaM PPI inh)
O=C(O)CC1Sc2ccccc2NC1=O (configuration not stated)	none
C=C(C)COc1ccc2c(c1)OC(=Cc1cccc(OC)c1)C2=O	mHTT-CaM PPI inh 73
COc1ccc(CNS(=O)(=O)c2cccs2)cc1	none
COc1ccc(S(=O)(=O)N2CCCC(C)(C(=O)NCc3cccc(F)c3)C2)cc1 (configuration not stated)	none
Cc1ccc(NC(=O)N2CC3CCCN3c3ccccc32)cc1Cl (configuration not stated)	mHTT-CaM PPI inh 89
O=[N+]([O-])c1cccc(S(=O)(=O)N2CCCC2)c1	none
